Bioassay records as filed in PubChem BioAssay.
SMN2 splice up = SMN2 splice variant enhancement | 210,000 compounds, 2.8% hits | Potency, µM (highest dose often 46.1 µM), without a hit: top-dose activity change, positive = activation, hits mostly activators | HEK293 SMN2-luciferase splicing reporter, luminescence, 30-36 h; also: % of control where 0% means no effect; nearly all actives have a fitted effect of over 55% in size
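HEK293 cells carry an SMN2 […]–luciferase reporter in which exon 7 inclusion puts luciferase in frame. Cells were plated 10-12 h before compound addition, then incubated 30-36 h at 37C. ONE-Glo luminescence was read; sodium butyrate at 4.5 mM final served as control.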
Rab9 promoter act = activators of Rab9 promoter | 320,000 compounds, 2.8% hits | Huh7 Rab9 promoter-luciferase reporter, luminescence, 24 h | Potency, µM (highest dose often 9.22 µM), for the others: at the top dose activation, negative = inhibition, hits mostly activators; also: % of control where 0% means no effect; nearly all actives have a fitted effect of over 60% in size
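Luciferase signal after 10 min detection reagent at ambient indicates Rab9 promoter upregulation; stably transfected Huh7 cells were treated 24 h with compound in DMSO at 37 °C, 5% CO2.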
NPC1 prom act = activates the NPC1 promoter | Huh7 NPC1 promoter luciferase reporter, 24 h | Potency, µM (highest dose often 9.22 µM), inactives show top-dose activation, most hits filed as activators | 320,000 compounds, 2.4% hits | AID 485313; also: % of control where 0% means no effect; nearly all actives have a fitted effect of over 60% in size
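In 1536-well qHTS, Huh7 cells harboring an NPC1 promoter–luciferase construct received compound for 24 h; activation was quantified by luminescence following luciferase reagent addition.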
FLuc modulator = firefly luciferase modulation, counter-screen for miR-21 project; P08659; purified FLuc, Km substrates, luminescence inhibition; Potency, µM (highest dose often 57.5 µM), for inactives: at the top dose activity change, negative = inhibition, hits mostly inhibitors; 360,000 compounds, 6.9% hits;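 also: plate controls were vehicle for no effect and reference inhibitor for full effect; nearly all actives have a fitted effect of over 55% in size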
Target sequence (P08659 whole entry, looked up): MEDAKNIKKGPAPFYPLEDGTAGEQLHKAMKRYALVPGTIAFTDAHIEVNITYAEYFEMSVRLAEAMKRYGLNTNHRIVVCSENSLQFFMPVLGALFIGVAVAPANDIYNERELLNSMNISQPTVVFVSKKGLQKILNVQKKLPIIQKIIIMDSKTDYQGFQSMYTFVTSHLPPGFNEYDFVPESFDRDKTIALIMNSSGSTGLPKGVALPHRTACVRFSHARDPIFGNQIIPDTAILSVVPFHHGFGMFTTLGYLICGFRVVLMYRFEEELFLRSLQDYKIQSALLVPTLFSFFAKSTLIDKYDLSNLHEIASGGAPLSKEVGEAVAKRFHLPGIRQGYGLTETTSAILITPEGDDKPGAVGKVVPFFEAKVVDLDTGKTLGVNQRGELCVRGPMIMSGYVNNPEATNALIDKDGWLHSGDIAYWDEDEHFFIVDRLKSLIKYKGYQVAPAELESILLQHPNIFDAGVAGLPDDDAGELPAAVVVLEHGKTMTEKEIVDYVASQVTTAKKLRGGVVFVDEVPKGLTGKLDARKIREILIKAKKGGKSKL
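Purified P. pyralis luciferase (10nM final) with 10uM D-luciferin and 10uM ATP (Km levels) in 50mM Tris acetate pH 7.5, 10mM Mg acetate, 0.01% Tween-20, 0.05% BSA; qHTS 6-point titration, ~60 µM downward; luminescence read.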
ELG1 repair inh = ELG1-dependent DNA repair inhibition; HEK293T ELG1-luciferase reporter, luminescence, 16 h; DNA damage induced by 5-fluorouridine; Potency, µM (highest dose often 46.1 µM), for the others: top-dose activity change, negative = inhibition, usual class: inhibitors; 330,000 compounds, 2.3% hits; also: % is scaled to controls: 0 for no effect and ±100 for the full control effect; nearly all actives have a fitted effect of over 55% in size
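Overnight (16 hr) co-exposure of 2,000 cells/well to 5-fluorouridine and compound at 37 °C preceded detection. Luciferase was quantified via ONE-Glo luminescence; loss of signal denotes inhibition.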
ELG1 genotox = genotoxicity induction in ELG1-luciferase HEK293T cells. HEK293T ELG1-luciferase reporter, luminescence, 16 h. Potency, µM (series often up to 46 µM), for inactives: at the top dose activity change, positive = activation, most hits filed as activators. 330,000 compounds, 1.3% hits. AID 504466; also: % of control where 0% means no effect; nearly all actives have a fitted effect of over 60% in size
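Genotoxic stress is detected as increased luminescence from luciferase-tagged ELG1 in HEK293T cells, measured with ONE-Glo after a 16 hr treatment at 37 °C.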
The depositor's hits bear a star; ? = inconclusive; · = not tested or not shown; [ ] = remark or other dose. A selection: hits, their analogues and other compounds. The true share with any hit is near 9.2%. Calls follow the shape of the dose curve; as a rule, active = well fitted curve in the direction sought with a large enough effect; inconclusive = small, poorly fitted or top-dose-only effect, or another doubt; inactive = no such curve, though single readings can be large; an effect the other way counts as inactive or inconclusive. Potency is read from the fitted curve at half-maximal effect.

SMILES | SMN2 splice up | Rab9 promoter act | NPC1 prom act | FLuc modulator | ELG1 repair inh | ELG1 genotox
COc1ccc(-c2noc(CCC(=O)Nc3cc(OC)ccc3OC)n2)cc1 | -23% | 0% | -2% | ? | ? | -3%
CCOc1ccc(C(=O)c2cn(CC(=O)Nc3ccc4c(c3)OCCO4)c3ccc(F)cc3c2=O)cc1 | -4% | · | · | -5% | · | ·
CC(C)n1cnc2cc(NCc3ccccn3)ccc21 | 18µM* | ? | 1.8µM* | 24µM* | ? | ?
O=C1CNC(=S)N1c1nc(-c2ccccc2)cs1 | 11µM* | 2.8µM* | 2.8µM* | 2.7µM* | ? | ?
CCCN(CCC)S(=O)(=O)c1cccc(C(=O)Nc2ccc3c(c2)OCO3)c1 | -9% | -4% | -1% | -11% | ? | -11%
Fc1ccccc1-c1nc(NCc2ccco2)c2ccccc2n1 | -6% | -1% | -1% | -1% | ? | -9%
CCOC(=O)c1c(-c2ccc(C)cc2)csc1NC(=O)c1nc(SC(C)C)ncc1Cl | 5% | · | · | 0% | · | ·
O=C(/C=C/Nc1ccc(F)cc1F)c1ccco1 | 2.8µM* | 3.5µM* | ? | 0.21µM* | ? | 0.46µM*
CSc1ccc(CN2CCCC(N3CCN(c4ccccc4)CC3)C2)cc1 (stereo not given) | · | -7% | 2% | -3% | -13% | -3%
CC(C)(C)C(=O)N1CCN(c2nc3ccccc3s2)CC1 | · | ? | 2.5µM* | 15µM* | ? | 16%[9.26 µM]
CN(C)c1ccc(C(=O)/C=C/c2cccnc2)cc1 | · | ? | ? | 3µM* | ? | 15%
COc1ccc(-c2cc(C(=O)N3CCN(c4ccccc4O)CC3)c3ccccc3n2)cc1OC | · | -2% | 21% | 9.5µM* | 9.2µM* | -19%
Cc1ccc(OCc2nc(-c3ccccn3)no2)c(Br)c1 | -61% | 0.28µM* | 0.1µM* | 0.21µM* | ? | 0.33µM*
Cc1ccc(-c2nc3ccccc3s2)cc1NC(=O)COc1ccccc1 | 4% | · | · | -1% | · | ·
O=C(CSc1nc2c([nH]c3ccccc32)c(=O)n1-c1cccc(Cl)c1)c1ccccc1 | · | · | · | -1% | · | ·
COC(=O)NC(CCc1ccccc1)C(C(C)=O)C(=O)OC (stereo not given) | 7% | · | · | · | · | ·
COc1ccc(CN=C2Nc3ccccc3CS2)cc1 | 3.5µM* | 1.6µM* | 1µM* | 2.7µM* | ? | ?
Cc1ccc(NC(=O)c2c(C)nc3sc(C(=O)Nc4ccc(F)cc4)c(N)c3c2-c2ccc(Cl)cc2)c(C)c1 | -3% | · | · | -2% | · | ·
Cc1ccc(S(=O)(=O)NCCC(=O)NNC(=O)c2ccccc2Cl)cc1C | · | -2% | -3% | -2% | 22% | -2%
Cc1cccc(C(=O)n2c(=S)nc3ccccn32)c1 | 4.5µM* | 0.45µM* | 0.56µM* | 0.48µM* | ? | ?
Cc1ccc(-c2nc3ccc(Cl)cc3n2OC(C)C(=O)O)cc1 (stereo not given) | ? | 0% | 0% | 11µM* | ? | ?
CCCCn1c(N)nc2ccccc21 | -10% | 3% | -1% | 4% | ? | -8%
CCN(c1ccccc1)S(=O)(=O)c1ccc(C(=O)NCC(=O)Nc2ccc(F)c(F)c2F)cc1 | · | · | · | · | ? | -5%
CC(C)(C)c1ccc(C(=O)NNc2cc(Cl)cc(Cl)c2)cc1 | · | -3% | -7% | 2% | 10% | 1%
O=C(CCCN1C(=O)S/C(=C\C=C\c2ccccc2)C1=O)Nc1ccc(O)cc1 | · | 24% | ? | ? | ? | ?
SMILES | SMN2 splice up | Rab9 promoter act | NPC1 prom act | FLuc modulator | ELG1 repair inh | ELG1 genotox
Oc1ccc(/C=N/N2CCCCC2)c(O)c1 | · | -5%[1.84 µM] | ? | 19µM* | ? | ?
CN1C(=O)c2ccccc2Sc2ccc(NC(=O)NCc3cccc(Cl)c3)cc21 | · | · | · | 3% | · | ·
C/C(=N\NC(=O)c1ccc(O)cc1)c1ccc(N2CCOCC2)cc1 | · | 4% | 9% | ? | 21% | 4%
Cn1ncc2c(N3CCN(c4ccccc4Cl)CC3)ncnc21 | · | · | · | -9% | · | ·
COc1ccc(-c2cc(-c3ccccc3O)[nH]n2)cc1OC | ? | 4µM* | ? | 2.4µM* | ? | 21µM*
Cc1ccc(C)c(Nc2c(F)c(F)c(F)c(F)c2C(=O)O)c1 | -2% | -2% | 0% | 15µM* | -10% | 5%
Cc1c(NC(=O)c2cccc(NC(=O)c3ccco3)c2)cccc1C(=O)O | 8% | 3% | -3% | 19µM* | 11% | 0%
O=C(Cc1ccccc1)Nc1ccc(-c2nnc(-c3ccco3)o2)cc1 | 1% | 8% | 0% | 3% | 15% | 2%
O=C(NCC1CCCO1)c1cc(-c2ccncc2)nc2ccccc12 (stereo not given) | · | 2% | -2% | 1% | 1% | -1%
Cc1cc(NC(=O)CCCSc2nc(-c3ccco3)cc(C(F)(F)F)n2)n(-c2ccccc2)n1 | -41% | 0% | -12% | 6% | 16µM* | -7%
COc1ccc2nc(N3C(=O)CC(C(C)c4ccccc4)C3=O)sc2c1 (stereo not given) | · | 0% | 0% | 21µM* | 8% | -1%
CN(Cc1ccc(N(C)C)cc1)C(=O)c1cc2ccccc2o1 | · | 15% | 29% | ? | ? | ?
C=Cn1c(C(=O)O)ccc1-c1ccc(CC)cc1 | · | 0% | 7% | 21µM* | ? | 7%
CC(=O)Oc1ccccc1C(=O)O | 20% | 2%[46.1 µM] | 0%[46.1 µM] | · | · | ·
COc1ccc(C(=O)Nc2cc(C(C)=O)c(/C=C/N(C)C)oc2=O)cc1 | -5% | 4% | -3% | ? | -7% | 0%
COCC(C)N=C1NN=C(c2cc(C)n(Cc3ccccc3Cl)c2C)CS1 (stereo not given) | -16% | ? | ? | 7.6µM* | ? | ?
CC(C)(C)NC(=O)NCCc1ccccc1 | · | 4µM* | 1.4µM* | 21µM* | ? | ?
CCOC(=O)c1cc(-c2ccccc2)n(CC(=O)Nc2ccccc2OCC)c1C | · | · | · | -2% | · | ·
O=C1c2ccccc2CCC1C(O)c1ccccn1 (stereo not given) | · | 10% | 6% | 15µM* | ? | -2%
Fc1ccc(/C=C\c2nccc3c2[nH]c2ccccc23)cc1 | 16% | 18% | 20% | 5.4µM* | -7% | 9%
CCOC(=O)CN(C)C(=O)CCc1nnc(-c2ccsc2)o1 | · | -2% | 0% | -9% | 0% | -1%
